# YopH inh = YopH (Yersinia) phosphatase inhibition; fluorescence Ex485/Em525; inhibition, % (test concentration not listed); 140,000 tested, 0.16% active; AID 898; in the data active means inhibition above about 50%
# RmlCD inh mix = inhibitors of RmlC and RmlD coupled enzymes. RmlC/RmlD coupled enzyme inhibition, 384-well mixture HTS. inhibition, % at 5.5 µM. 110,000 tested, 0.39% active; in the data active means inhibition above about 30%, passing the limit was not always enough
# RmlCD artifact = counter-screen for RmlC/RmlD inhibitors: fluorescence artifact | shares compounds with RmlCD inh mix | RmlC/RmlD assay fluorescence artifact counter-screen | calls only | 360 tested, 96% active; call rule not given here;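 further: compound alone with no enzyme and no substrates present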
# * hit, by the source's call; i = inactive; nt = not tested or not shown; + = active, no number. Rows were chosen to be rich in hits. Some 0.44% of all compounds tested hit in one or more screens of this group.
SMILES,YopH inh,RmlCD inh mix,others
COc1ccc(OC)c(NC(=O)CN2C(=O)c3ccccc3S2(=O)=O)c1,-30,6,
COc1ccc(C(C)(C)C)cc1NC(=O)COC(=O)c1ncc(Cl)c(Cl)c1Cl,-5,nt,
CCOc1cnn(Cc2ccccc2)c(=O)c1SCc1ccccc1,-18,nt,
CC(C)CCn1c(Sc2nc3ccccc3o2)nc2c1c(=O)[nH]c(=O)n2C,-16,nt,
O=S(=O)(c1ccc(N2CCC(c3ccc(Cl)cc3)=N2)cc1)N(CCO)CCO,5,40*,RmlCD artifact=+
CCc1c(C)c2cc(Cl)c(O)c(CN(C)C)c2oc1=O,12,82*,RmlCD artifact=+
COc1ccc(C2CC(=O)N3CN(c4ccc(C)c(Cl)c4)CSC3=C2C#N)cc1OC (centres undefined),-36,-11,
Cc1c(Br)cc(C(=O)OC2CCN(C)CC2)c(C)c1C,54*,8,
COCCCn1c(N)c(C(=O)OC(C)COC)c2nc3ccccc3nc21 (centres undefined),8,46*,
CC(=O)Oc1ccc2c(C)cc(=O)oc2c1,-11,+,RmlCD artifact=+
O=c1[nH]cnc2cc(-c3ccccc3)sc12,-12,1,
COCCCNC(=O)CC(NS(=O)(=O)c1ccc(F)cc1)c1ccc(OC)cc1 (centres undefined),68*,5,
CN(C)Cc1c(O)ccc2c3c(c(=O)oc12)CCCCC3,-30,117*,RmlCD artifact=+
Cc1cc(NCCCN2CCOCC2)n2c(nc3ccccc32)c1C#N,-43,71*,RmlCD artifact=+
COc1cccc(-c2nc(SC)nc3sc(C(=O)NC(C)(C)C)c(N)c23)c1,nt,-16,
CN(CCO)c1nc(N)c2c(N)nc3c(c2c1C#N)CC(=O)N3C1CCCC1,1,30*,RmlCD artifact=+
COC(=O)CC(=O)CSc1nc(C)cc(C)c1C#N,-47,121*,RmlCD artifact=+
Cc1n(CC(O)COC2CCCCC2)c2ccccc2[n+]1C (centres undefined),-16,-9,
CN1CCCC1CCNc1ccc2sc3ccccc3c(=O)c2c1 (centres undefined),nt,-11,
NC(=O)CC[C@@H]1NC(=O)[C@@H]2CCCN2C(=O)c2cc([N+](=O)[O-])cc(I)c2NCCCC[C@@H](C(=O)NC(CC(=O)O)C(N)=O)NC1=O (some centres undefined),-28,-7,
CC(=O)Oc1ccc2c(C)cc(=O)[nH]c2c1,-55,64*,RmlCD artifact=+
Cc1cccn2c(=O)c3cc(C(=O)NCc4ccco4)c(=N)n(CCOCCO)c3nc12,-35,17,
CCc1nnc(NC(=O)CSc2nc3c(cc2C#N)CCC3)s1,1,56*,RmlCD artifact=+
CCCCOP(=O)(OCCCC)C(Nc1ccccc1)c1ccc2c(c1)OCO2 (centres undefined),-26,nt,
O=C(O)Cc1cc(C(=O)Nc2ccc(Br)cc2)sc1-c1ccccc1,-27,nt,
SMILES,YopH inh,RmlCD inh mix,others
Nc1cc(C(=O)O)ccc1Nc1ccccc1,-7,-12,
CCC1OC23CCCCC2C(C#N)(C(=N)O3)C1(C#N)C#N (centres undefined),-5,-4,
Cc1[nH]n(-c2ccccc2)c(=O)c1/C=N/c1ccccn1,-32,3,
CCOC(=O)c1cc2c(nc1N)CC(C)(C)OC2,-9,39*,
Cc1csc(NC(C)c2nc3cc(Cl)c(Cl)cc3n2CCCO)n1 (centres undefined),nt,9,
CC1(C)Cc2ccccc2-c2nc(NCCO)n(-c3ccccc3)c(=O)c21,-21,51*,RmlCD artifact=+
COc1ccccc1CCNC(=O)C1CCCO1 (centres undefined),-22,6,
Cc1cccn2c(=O)c3cc(C(=O)NCCCn4ccnc4)n(C)c3nc12,-29,nt,
CCC(NC(=O)/C(=C\c1ccc2c(c1)OCO2)NC(C)=O)C(=O)O (centres undefined),-8,nt,
CC1OC23CCCCC2C(C#N)(C(=N)O3)C1(C#N)C#N (centres undefined),-37,2,
COc1cc(CN2C(=S)NC(C)(C)CC2(C)O)cc(OC)c1 (centres undefined),-21,nt,
CC1CN(C(=O)c2cc3c(=O)n4ccccc4nc3s2)CC(C)O1 (centres undefined),3,53*,RmlCD artifact=+
CCc1ccc(OCCOCC(O)CN(CCO)CCO)cc1 (centres undefined),-7,nt,
CC1CCN(CCCNC(=O)c2coc3nc4ccccc4nc23)CC1,-23,19,
Nc1ccc(-c2nc3ccc(-c4nc5ccccc5o4)cc3[nH]2)cc1,-38,+,RmlCD artifact=+
CCC(CC)NC(=O)CO/N=C/c1ccccc1OC(F)F,-23,nt,
COc1ccccc1CN1C(=O)c2ccncc2C1=O,-4,-7,
CCOC(=O)c1ccccc1NC(=O)Cn1c(=O)n(Cc2ccccc2)c(=O)c2c(C)c(C)sc21,-10,nt,
COc1ccc2cc3cc(C(=O)Nc4ccccc4N4CCN(C)CC4)oc3nc2c1,-24,-6,
O=C(c1cc2c(s1)CCCC2)N1CCN(S(=O)(=O)c2ccccc2C(F)(F)F)CC1,-21,nt,
CCC(CO)NCc1cc(OC)c(OCC(=O)NCCc2ccccc2)cc1Br (centres undefined),-21,nt,

# Screens: PubChem BioAssay, several laboratories
